Molecules are shown by their SMILES. The panel holds about 79,000 compounds, 15% with a hit somewhere; the sample as a whole holds those more often. The source made the active and inactive calls. No stated cut-off is given here; in the data, active means growth inhibition above about 70%; inactive means the rest.

The first assay in a line: NCI Yeast Anticancer Drug Screen. Data for the sgs1 mgt1 strain (AID 161).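 Further: 0% = growth of cultures given vehicle only.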 The note with it: S. cerevisiae sgs1 mgt1 strain, hits give high values; at 50.0 µM unless noted. The procedure, abridged: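 Genetically altered yeast, compound exposure, growth inhibition relative to vehicle.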
Regarding `CC(=O)OC1CCC2(C)C(CCC3C2C(=O)C(OC(C)=O)C2(C)C3CC3OC4(CCC(C)CO4)C(C)C32)C1` (stereo not given), the growth inhibition was -11.2% (inactive).
Same read-out and setting: to `N.N.N.N.O=C(O)C1OCCOCCOC(C(=O)O)C(C(=O)O)OCCOCCOC1C(=O)O.[Pt+2].[Pt+2]` (stereo not given) belongs -12.5% (inactive); to `O=C(O)c1ccccc1SCCO`, 25.3% (inactive).
`CC(C)C(=O)NCC[C@@H](CNC(=O)OC(C)(C)C)NC(=O)OC(C)(C)C`: the growth inhibition is 38.6% (inactive).
Still for that read-out and setting: to `CC1CC(C)OC(c2ccc(Cl)cc2)O1` (stereo not given) belongs 17.2% (inactive).
As for `CCCCCCCCCCCCOC(=O)NC1c2ccccc2Oc2ccccc21`, the growth inhibition was 26.6% (inactive).
The same measure, in the same setting: to `CC1(C)OC2C(/C=C\C(=O)c3ccccc3)OC(n3ccc(=O)[nH]c3=O)C2O1` (stereo not given) belongs 5.6% (inactive).
On the same count and under the same terms, to `CC(=NCCCCN=C(C)c1cc(O)cc(Br)c1O)c1cc(O)cc(Br)c1O.[Co]` belongs 12.3% (inactive).
Still for that read-out and setting: to `CN1C(=O)C/C(=C/[N+](=O)[O-])c2ccccc21` belongs 4.2% (inactive).
In the case of `CC(C)=CC(=O)CNC(N)=S`, the growth inhibition was 16.4% (inactive).
On the same count and under the same terms, to `OCC[P+](c1ccccc1)(c1ccccc1)c1ccccc1` belongs -6.2% (inactive); to `CC(C)CCO/N=C(\N)N=C(N)N`, 14.3% (inactive).
On the same count and under the same terms, the result for `Cc1ccc(C2SC(N)=Nc3c2c(C)nn3C(=O)c2ccc(Cl)cc2)cc1` (stereo not given) reads -16.4% (inactive); that for `O=P(O)(O)c1ccc(-c2ccc(I)cc2)cc1`, 7.45% (inactive); that for `COc1ccc(Br)cc1C1OC(=O)c2c(OC)c(OC)cc([N+](=O)[O-])c21` (stereo not given), 20.5% (inactive).
Still for that read-out and setting: to `COc1ccccc1OC(=O)Nc1ccc(S(=O)(=O)NC2CCCCC2)cc1` belongs 0% (inactive); to `C=CCc1cc(OC)c2c(c1)C(O)CC(c1ccc(OC)c(OC)c1)O2` (stereo not given), 18.6% (inactive); to `N#CC1C(c2ccc(Cl)cc2)C(C(N)=O)C(=O)NC1(O)c1ccccc1` (stereo not given), 8.45% (inactive).
Turning to `COc1cc(C2c3cc4c(cc3[C@H](OCCN(C)C)[C@@H]3COC(=O)C23)OCO4)cc(OC)c1O` (stereo not given in full), the growth inhibition was 83.3% (active).
Regarding `NC(=O)CC[n+]1ccccc1`, the growth inhibition was 6.5% (inactive).
For the molecule `COC(=O)C1=Nc2c(C)nn(-c3ccccc3)c2N=C(c2ccc([N+](=O)[O-])cc2)C1`, the growth inhibition was -0.55% (inactive).
On to `CC(C)(C)OC(=O)N1CCC2(CC1)C(=O)NCN2c1ccccc1`, for which the growth inhibition is -3% (inactive).
On the same count and under the same terms, the result for `Clc1nc(NCCc2ccccc2)c2ncn(-c3ccccc3)c2n1` reads 34.1% (inactive); that for `COc1cccc(N2C(=O)C3c4[nH]c5ccc(C)cc5c4C4CCC(C)CC4C3C2=O)c1` (stereo not given), -29.1% (inactive).
For `CCOC(=O)C1=C(O)C(=O)C=C(O)C1=N`, the growth inhibition is -11.6% (inactive).
Still for that read-out and setting: the result for `COc1ccc(OC2OC(CO)C(O)C(O)C2O)cc1` (stereo not given) reads -4.3% (inactive); that for `CNC(=O)N(CCCCC(NC(C)=O)C(=O)NCc1ccccc1)Cc1ccccc1` (stereo not given), -15.8% (inactive).
Still for that read-out and setting: to `Cc1cc(NC(=O)C(=O)Cc2nc3ccccc3s2)ccc1Cl` belongs 21.9% (inactive).
Same read-out and setting: to `ClCCN1CCOC1=Nc1ccc2c(c1)CCCC2` belongs 2.6% (inactive).
For the molecule `CCCC(=O)CC(=O)Nc1ccccc1`, the growth inhibition is -14.9% (inactive).
On the same count and under the same terms, to `CCCCCCCCCCCC(O)C(C)(C)C` (stereo not given) belongs -12.6% (inactive); to `Cc1ccc(C(CC(=O)C(C)(C)CN2CCCCC2)SCCS(=O)(=O)O)cc1` (stereo not given), 11.1% (inactive); to `c1ccc2nc3c(cc2c1)c1c(c2ccccc23)CCCC1`, 20.4% (inactive).
Same read-out and setting: the result for `CCCCCO.CCCCCO.CCCCCO.CCCCCO.[Ti]` reads -3.3% (inactive); that for `OCCC1CCCCN1` (stereo not given), -20.4% (inactive).
Still for that read-out and setting: to `CCc1cc(C)c(C)cc1O` belongs -38.9% (inactive).
For the molecule `O=CC(O)C(O)C(O)C(O)C(O)C(O)CO` (stereo not given), the growth inhibition was 28.1% (inactive).
On the same count and under the same terms, the result for `CC(=O)OC1CCC2(C)C(C1)C(=O)OC1C2CCC2(C)C(C(C)CCCC(C)C)CCC12` (stereo not given) reads 2.75% (inactive); that for `CCn1c(CCCc2nc3c([nH]2)c(=O)n(C)c(=O)n3C)nc2c1c(=O)n(C)c(=O)n2C`, -45.1% (inactive).
On to `C/C(=C\CNc1nc(Cl)nc2nc[nH]c12)CO`, for which the growth inhibition was -32.6% (inactive).

A further assay can be described thus: NCI Yeast Anticancer Drug Screen. Data for the cln2 rad14 strain (AID 165).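 Further: 0% = growth equal to vehicle treated cultures.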 The note with it: S. cerevisiae cln2 rad14 strain, hits give high values; at 50.0 µM unless noted. The procedure, abridged:
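Growth of compound-exposed yeast (cln2 rad14 genotype) measured and expressed as inhibition relative to vehicle.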
As to `CC(=O)OC1CCC2(C)C(CCC3C2C(=O)C(OC(C)=O)C2(C)C3CC3OC4(CCC(C)CO4)C(C)C32)C1` (stereo not given), the growth inhibition was 3.6% (inactive).
The same measure, in the same setting: the result for `N.N.N.N.O=C(O)C1OCCOCCOC(C(=O)O)C(C(=O)O)OCCOCCOC1C(=O)O.[Pt+2].[Pt+2]` (stereo not given) reads -26.1% (inactive).
As to `O=C(O)c1ccccc1SCCO`, the growth inhibition was 47.8% (inactive).
Same read-out and setting: the result for `CC(C)C(=O)NCC[C@@H](CNC(=O)OC(C)(C)C)NC(=O)OC(C)(C)C` reads -3.85% (inactive); that for `CC1CC(C)OC(c2ccc(Cl)cc2)O1` (stereo not given), -28.8% (inactive); that for `CCCCCCCCCCCCOC(=O)NC1c2ccccc2Oc2ccccc21`, 32.5% (inactive).
The same measure, in the same setting: the result for `CC1(C)OC2C(/C=C\C(=O)c3ccccc3)OC(n3ccc(=O)[nH]c3=O)C2O1` (stereo not given) reads 13.4% (inactive).
On the same count and under the same terms, to `CC(=NCCCCN=C(C)c1cc(O)cc(Br)c1O)c1cc(O)cc(Br)c1O.[Co]` belongs 6.45% (inactive); to `CN1C(=O)C/C(=C/[N+](=O)[O-])c2ccccc21`, 8.05% (inactive).
For the molecule `CC(C)=CC(=O)CNC(N)=S`, the growth inhibition is 10.7% (inactive).
Still for that read-out and setting: to `OCC[P+](c1ccccc1)(c1ccccc1)c1ccccc1` belongs 16.4% (inactive); to `CC(C)CCO/N=C(\N)N=C(N)N`, 2.7% (inactive).
On the same count and under the same terms, to `Cc1ccc(C2SC(N)=Nc3c2c(C)nn3C(=O)c2ccc(Cl)cc2)cc1` (stereo not given) belongs -33.5% (inactive); to `O=P(O)(O)c1ccc(-c2ccc(I)cc2)cc1`, 22.2% (inactive).
The same measure, in the same setting: the result for `COc1ccc(Br)cc1C1OC(=O)c2c(OC)c(OC)cc([N+](=O)[O-])c21` (stereo not given) reads 8.2% (inactive); that for `COc1ccccc1OC(=O)Nc1ccc(S(=O)(=O)NC2CCCCC2)cc1`, 2.25% (inactive).
As to `C=CCc1cc(OC)c2c(c1)C(O)CC(c1ccc(OC)c(OC)c1)O2` (stereo not given), the growth inhibition is -14.3% (inactive).
Consider `N#CC1C(c2ccc(Cl)cc2)C(C(N)=O)C(=O)NC1(O)c1ccccc1` (stereo not given), for which the growth inhibition was 8.95% (inactive).
Same read-out and setting: to `COc1cc(C2c3cc4c(cc3[C@H](OCCN(C)C)[C@@H]3COC(=O)C23)OCO4)cc(OC)c1O` (stereo not given in full) belongs 67.8% (inactive).
The same measure, in the same setting: the result for `NC(=O)CC[n+]1ccccc1` reads 11.7% (inactive).
Same read-out and setting: the result for `COC(=O)C1=Nc2c(C)nn(-c3ccccc3)c2N=C(c2ccc([N+](=O)[O-])cc2)C1` reads -67.1% (inactive); that for `CC(C)(C)OC(=O)N1CCC2(CC1)C(=O)NCN2c1ccccc1`, 31.2% (inactive); that for `Clc1nc(NCCc2ccccc2)c2ncn(-c3ccccc3)c2n1`, 12.9% (inactive).
Regarding `COc1cccc(N2C(=O)C3c4[nH]c5ccc(C)cc5c4C4CCC(C)CC4C3C2=O)c1` (stereo not given), the growth inhibition was -6.5% (inactive).
Still for that read-out and setting: to `CCOC(=O)C1=C(O)C(=O)C=C(O)C1=N` belongs 4.5% (inactive).
Same read-out and setting: to `COc1ccc(OC2OC(CO)C(O)C(O)C2O)cc1` (stereo not given) belongs 18.1% (inactive); to `CNC(=O)N(CCCCC(NC(C)=O)C(=O)NCc1ccccc1)Cc1ccccc1` (stereo not given), -12.4% (inactive).
The same measure, in the same setting: to `Cc1cc(NC(=O)C(=O)Cc2nc3ccccc3s2)ccc1Cl` belongs 43.9% (inactive); to `ClCCN1CCOC1=Nc1ccc2c(c1)CCCC2`, 4.4% (inactive); to `CCCC(=O)CC(=O)Nc1ccccc1`, -23.9% (inactive).
Take `CCCCCCCCCCCC(O)C(C)(C)C` (stereo not given): the growth inhibition was -39.2% (inactive).
Same read-out and setting: the result for `Cc1ccc(C(CC(=O)C(C)(C)CN2CCCCC2)SCCS(=O)(=O)O)cc1` (stereo not given) reads 9.4% (inactive); that for `c1ccc2nc3c(cc2c1)c1c(c2ccccc23)CCCC1`, -25.4% (inactive).
On the same count and under the same terms, the result for `CCCCCO.CCCCCO.CCCCCO.CCCCCO.[Ti]` reads 8.55% (inactive).
The same measure, in the same setting: the result for `OCCC1CCCCN1` (stereo not given) reads -18.4% (inactive); that for `CCc1cc(C)c(C)cc1O`, 0.5% (inactive).
Regarding `O=CC(O)C(O)C(O)C(O)C(O)C(O)CO` (stereo not given), the growth inhibition was -1.55% (inactive).
On the same count and under the same terms, to `CC(=O)OC1CCC2(C)C(C1)C(=O)OC1C2CCC2(C)C(C(C)CCCC(C)C)CCC12` (stereo not given) belongs -12.7% (inactive).
Same read-out and setting: to `CCn1c(CCCc2nc3c([nH]2)c(=O)n(C)c(=O)n3C)nc2c1c(=O)n(C)c(=O)n2C` belongs 33.2% (inactive).
On the same count and under the same terms, to `C/C(=C\CNc1nc(Cl)nc2nc[nH]c12)CO` belongs 3.6% (inactive).

Source of the values: PubChem BioAssay (NCI).
